Source: PubChem BioAssay (National Center for Advancing Translational Sciences (NCATS))
VDR inh – vitamin D3 receptor (human) inhibition; hit rate 0.93% among 400,000; P11473; Potency, µM, inactives show max response, negative = inhibition, usual class: inhibitors; VDR-SRC2-3 peptide fluorescence polarization, 2 h; note: % is set by controls: 0 for no effect and ±100 for the full control effect
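Signal is fluorescence polarization, reporting how far test compounds block the interaction of VDR with the SRC2-3 coregulator peptide after a 2 h room-temperature incubation.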
TSG101-PTAP inh – blocks PTAP/TSG101 interaction to inhibit HIV-1 budding. AID 493005. Potency, µM (titrated, usually from 115 µM), for inactives: at the highest dose activity change, negative = inhibition, usual class: inhibitors. Fluorescence polarization, FITC-PTAP peptide / Tsg101 binding. Q99816. 340,000 tested, under 10 active; active = well fitted inhibition curve with a large enough effect in the main read-out, with a control signal flat, not every such curve was filed as active; inconclusive = small, poorly fitted or top-dose-only effect, or effect the other way, or a change in a side signal; inactive = no such curve, though single readings can be large or run the other way; note: % of control where 0% means no effect
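Steps: Tsg101 binding domain dispensed (10 uM final), compounds pinned in DMSO, FITC-labeled PTAP-motif peptide added (50 nM final); after 20 min binding at room temperature, polarization measured.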
GCN5L2 inh – GCN5L2 (KAT2A) acetyltransferase inhibition; GCN5L2 HAT assay, ThioGlo1 CoA-SH fluorescence; hit rate 0.21% among 390,000; Potency, µM (highest dose often 58.9 µM), inactives show at the top dose activity change, negative = inhibition, usual class: inhibitors; note: % is set by controls: 0 for no effect and ±100 for the full control effect
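Enzyme at 20nM final was mixed with library compounds for 15 min at room temperature. Peptide H3(1-25) at 75uM, acetyl-CoA at 70uM and ThioGlo1 at 50uM were then added. Plates were read immediately and after 20 min (Ex340nm/Em540nm).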
USP1-UAF1 inh – USP1/UAF1 (human) deubiquitinase inhibition; hit rate 0.23% among 390,000; recombinant USP1/UAF1, Ub-Rhodamine cleavage fluorescence; Potency, µM (series often up to 57.1 µM), without a hit: top-dose activity change, negative = inhibition, hits mostly inhibitors; O94782; note: % is set by controls: 0 for no effect and ±100 for the full control effect; nearly all actives have a fitted effect of over 60% in size
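USP1/UAF1 complex at 1 nM was preincubated with compound for 15 min at room temperature, then Ub-Rho substrate (150nM final) was added. Fluorescence (480/540 nm) was read kinetically, 6 reads every 60 seconds.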
PLK1 PBD block – PLK1 (human) polo-box domain binding inhibition | P53350 | Plk1 PBD binding of FITC phosphopeptide, fluorescence polarization | Potency, µM, inactives show max response, negative = inhibition, most hits filed as inhibitors | hit rate 2.8% among 360,000 | AID 720504; note: series mostly up to about 57 µM; % is set by controls: 0 for no effect and ±100 for the full control effect; nearly all actives have a fitted effect of over 65% in size
Target sequence (P53350 whole entry, looked up, the tested form may be a part): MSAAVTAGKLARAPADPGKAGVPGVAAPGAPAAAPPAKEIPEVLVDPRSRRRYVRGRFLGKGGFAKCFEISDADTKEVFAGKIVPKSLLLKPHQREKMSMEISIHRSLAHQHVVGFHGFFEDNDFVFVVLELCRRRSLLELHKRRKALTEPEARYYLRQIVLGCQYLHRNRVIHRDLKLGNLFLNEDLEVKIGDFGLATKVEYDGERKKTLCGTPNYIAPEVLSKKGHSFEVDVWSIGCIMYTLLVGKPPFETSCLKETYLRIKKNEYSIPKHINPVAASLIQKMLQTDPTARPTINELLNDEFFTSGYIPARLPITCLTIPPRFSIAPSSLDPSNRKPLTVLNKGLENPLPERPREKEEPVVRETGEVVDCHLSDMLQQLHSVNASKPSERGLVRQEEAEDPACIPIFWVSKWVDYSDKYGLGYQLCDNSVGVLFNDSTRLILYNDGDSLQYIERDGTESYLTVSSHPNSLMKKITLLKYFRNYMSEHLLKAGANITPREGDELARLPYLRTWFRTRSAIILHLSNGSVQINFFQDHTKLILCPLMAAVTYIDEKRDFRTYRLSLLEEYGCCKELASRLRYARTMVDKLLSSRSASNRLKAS
An asterisk follows results filed as active; ? = inconclusive; / = no result given; ! = a repeat was not active. This is a sample that favours compounds with a hit; in the whole collection about 3% have one here. Unless noted, calls come from the whole dose curve; as a rule, active = well fitted curve in the direction sought with a large enough effect; inconclusive = small, poorly fitted or top-dose-only effect, or another doubt; inactive = no such curve, though single readings can be large; an effect the other way counts as inactive or inconclusive. Potency is the fitted concentration of half-maximal effect.

SMILES	VDR inh	TSG101-PTAP inh	GCN5L2 inh	USP1-UAF1 inh	PLK1 PBD block
CCCCCCCCCCCCCCCCOC[C@H](COP(=O)([O-])OCC[N+](C)(C)C)OC(=O)CCCCCCCC(=O)O	?	/	15.8µM*	/	/
O=C(c1ccccc1NS(=O)(=O)c1ccc([N+](=O)[O-])cc1[N+](=O)[O-])N1O[C@@H]2C=C[C@H]1C2	44.7µM*	-3.3%	-3.7%	?	?
CO[C@H]1CN(C)C(=O)c2cc(NC(=O)C3CCOCC3)ccc2OC[C@H](C)N(Cc2nccs2)C[C@H]1C	/	/	/	/	-13.6%
Nc1c(-c2ccc(Cl)cc2)cnn1-c1ccccc1	-6.9%	0.1%	32.1%	-30.9%	7.3%
COc1ccc(/C(C)=N/Nc2cccc(C(=O)O)c2)cc1OC	-13.0%	-4.9%	-9.7%	-0.3%	-19.1%
O=C(NN=c1c(=O)c2ccccc2c1=O)c1ccccc1	-31.7%	-8.3%	23.2%	31.6µM*	-28.8%
COC(=O)COC(=O)c1ccc(-n2nnnc2SC)cc1	11.5%	-4.0%	-15.4%	-22.0%	-3.6%
CNCc1nc2ccccc2[nH]1	-2.8%	2.1%	0.2%	-19.6%	?
CCC(C)C(NC(=O)c1ccccc1NC(=O)c1ccccc1)C(=O)O (stereo unspecified)	?	-4.6%	24.4%	-24.9%	26.7µM*
COc1cc(NC(=O)CN2CCCN(Cc3cccc(F)c3)S2(=O)=O)cc(OC)c1	12.1%	/	1.3%	-7.8%	/
CC(CC(=O)Nc1ccc2c(c1)c(=O)n(C)n2-c1ccccc1F)c1ccccc1 (stereo unspecified)	/	/	/	/	-8.2%
O=C(CCCCn1ccc(=O)[nH]c1=O)Nc1ccc(O)c(C(=O)O)c1	1.1%	-5.1%	/	-25.3%	-1.0%
O=c1c2cccc(Cl)c2nc2n1Cc1ccccc1-2	79.4µM*	-0.2%	?	-13.6%	2.67µM*
O=C(O)c1cc(-c2ccc(/C=C3\NC(=O)N(c4ccccc4)C3=O)o2)ccc1Cl	15.5%	-0.3%	?	-21.6%	?
COc1ccc(-c2cc(C(F)(F)F)c(C#N)c(SCC(=O)Nc3cccc(C)c3)n2)cc1	-15.4%	/	-4.3%	?	/
CC1=NN(c2ccccc2)C(=O)/C1=C/c1cccc(C)c1	50.1µM*	1.5%	1.4%	-24.4%	2.12µM*
CC(Sc1nc2c([nH]c3ccccc32)c(=O)n1-c1ccccc1)c1ccccc1 (stereo unspecified)	10.2%	/	-19.3%	-15.4%	/
CCN(CC)C(=O)C1=C(C)N(Cc2ccc(C(C)(C)C)cc2)C(=O)C(CC(=O)NC(c2ccccc2)c2ccccc2)C1 (stereo unspecified)	/	/	/	?	0.9%
COc1ccccc1/C=C1/C(=O)N(c2ccc([N+](=O)[O-])cc2)N=C1C	?	-5.0%	0.0%	-2.9%	1.89µM*
COC(=O)c1ccccc1NC(=S)NC(=O)c1cccc2ccccc12	?	-3.6%	0.1%	-19.0%	6.7µM*
COc1cc(/C=C2\SC(=S)N(Nc3ncc(C(F)(F)F)cc3Cl)C2=O)ccc1O	?	8.5%	-1.2%	-23.4%	6.3%
Cn1sccc1=O	15.8µM*	-2.4%	?	?	15µM*
CN1CCN(CC(O)COCCOc2ccc(Br)cc2)CC1 (stereo unspecified)	25.1µM*	-2.1%	-4.1%	-10.0%	26.7µM*
COc1ccc(CNc2nc3c(S(=O)(=O)c4ccccc4)nnn3c3ccc(Cl)cc23)cc1	3.1%	/	-2.8%	6.6%	/
O=C(Oc1ccc2ccc(O)cc2c1)C1CCCCC1	?	-4.5%	1.5%	?	4.23µM*
SMILES	VDR inh	TSG101-PTAP inh	GCN5L2 inh	USP1-UAF1 inh	PLK1 PBD block
CCOC(=O)N1CCN(C(=O)CCC(=O)c2ccc(OCC)cc2)CC1	0.6%	-0.9%	-0.7%	-22.8%	-2.6%
CN(C)c1ccc(C(=S)N2CCCCCC2)cc1	1.9%	-2.2%	-3.6%	-1.2%	?
O=C(Cn1nnc(-c2ccccc2)n1)N/N=C/c1cc([N+](=O)[O-])ccc1O	-3.3%	-0.7%	35.8%	-9.5%	-4.7%
O=C(Sc1n[nH]c(=O)[nH]c1=O)c1ccccc1	?	-3.5%	/	-16.0%	5.32µM*
O=c1c2ccccc2sn1-c1ccccc1	3.98µM*	-5.3%	1µM*	-17.5%	1.06µM*
CCOc1ccc(OCc2ccc(C(=O)O)o2)cc1	-9.1%	-2.6%	-0.6%	-12.7%	-8.4%
O=C(N/N=C/c1ccc(N2CCOCC2)o1)c1ccccc1[N+](=O)[O-]	?	4.9%	-15.3%	-8.5%	1.3%
CCCOc1ccc(-c2nc(SCc3ccccc3)[nH]c(=O)c2C#N)cc1OC	-15.0%	-5.5%	-0.9%	-8.7%	26.7µM*
N#Cc1c(-n2ncnc2-c2ccc(F)cc2)sc2c1CCCCC2	-0.6%	/	-6.3%	?	/
Cc1ccccc1C1CC(=O)Oc2cc(O)ccc21 (stereo unspecified)	-6.8%	?	-4.8%	?	16.8µM*
COCCNC(=O)C(=O)NNS(=O)(=O)c1ccc(Cl)cc1	-15.9%	-2.2%	-1.3%	-21.4%	1.9%
COCCN1C(=S)N[C@@H](c2ccccc2)C(C(=O)OC)=C1C	/	/	-3.2%	/	/
O=C(NCc1ccccc1)c1nnc(CS(=O)(=O)c2ccccc2)o1	-18.7%	2.1%	-14.9%	-9.6%	-5.0%
O=C(NC(NC(=S)Nc1ccccc1C(=O)O)C(Cl)(Cl)Cl)c1ccccc1 (stereo unspecified)	79.4µM*	-1.6%	-23.9%	5.2%	5.97µM*
O=C1CNC(=O)/C1=C/c1ccc(Br)cc1	5.0%	-7.9%	-11.7%	-11.2%	7.52µM*
CC1(C)C(=O)CC[C@@]2(C)C1CC(O)[C@@]1(C)C3=CC(=O)OC(c4ccoc4)[C@]3(C)CCC21 (stereo partly specified)	?	/	5.8%	/	/
Cc1cc(C)n(-c2ccc([N+](=O)[O-])cc2-c2nn[nH]n2)n1	-19.5%	-3.1%	0.3%	-14.9%	2.7%
CN(C)c1ccc(NC(=O)c2ccc(N3CCOCC3)nc2)cc1	79.4µM*	-0.4%	?	-19.7%	-15.4%
Cc1ccc(NC(=S)c2ccncc2)c(C)c1	35.5µM*	0.0%	-6.8%	-20.4%	-4.0%
COc1ccc(N2CSC3=C(C#N)C(c4cccs4)CC(=O)N3C2)cc1 (stereo unspecified)	-9.2%	-4.5%	12.6µM*	2.6%	-13.4%
CCOC(=O)Nc1ccc2c(c1)nc(CN1CCN(C(C)=O)CC1)n2C	-11.1%	-4.7%	-1.4%	-2.8%	1.1%
Oc1cccc(CN2CCOCC2)c1O	?	0.0%	/	-18.7%	-0.3%
O=C1/C(=C\c2ccc(-c3ccccc3[N+](=O)[O-])o2)C(c2ccccc2)=NN1c1ccccc1	-22.7%	-1.8%	-16.6%	-30.9%	3.36µM*
O=C(CSc1nncc(=O)[nH]1)NCc1ccccc1	5.8%	0.3%	-2.7%	-18.6%	26.7µM*
S=P(N1CC1)(N1CC1)N1CC1	89.1µM*!	-11.3%	-25.7%	-25.7%	?
